Assay results from PubChem BioAssay AID463173 (ICCB-Longwood Screening Facility, Harvard Medical School, 2010).
Screen size: about 52,000 compounds; about 4,300 (8.3%) were called active. The sample as a whole holds a higher share of actives than the screen did. Values without a mark were called inactive. No stated cut-off is given here; in the data, active means survival mostly below about 52% (no sharp cut-off); inactive means mostly above about 56%.

System: DeltatarO mutant
Test: S. aureus survival, RN4220 and DeltatarO strains – OD600, teichoic acid synthesis inhibitors, primary screen (AID 463173)
Conditions: S. aureus RN4220 wild type/DeltatarO growth, OD600, 18 h, stronger effect = lower value, screened at 18.75 µg/mL (by protocol)

Row | SMILES | survival
1 | CN1CCN(c2nc3c(S(=O)(=O)c4ccccc4)nnn3c3ccsc23)CC1 | 86%
2 | COC(=O)c1cc2oc(C)cc2n1Cc1cccc(Cl)c1 | -8% (active)
3 | CCOc1cc(C2c3c(-c4ccccc4O)n[nH]c3C(=O)N2Cc2cccnc2)ccc1O (stereo not drawn) | 93%
4 | COc1cccc(CNC(=O)COCc2cc(-c3ccc4c(c3)OCO4)on2)c1 | 37% (active)
5 | COC(=O)c1ccc([C@@H]2Nc3c(cccc3C(F)(F)F)[C@@H]3C=CC[C@@H]32)cc1 | -3% (active)
6 | CCCOc1ccc(C(=O)Nc2sc3c(c2C(=O)OCC)CCCCC3)cc1 | 24% (active)
7 | CCOC(=O)c1ccc(N2C(=O)c3[nH]nc(-c4ccc(OC)cc4)c3C2c2ccc(C)cc2)cc1 (stereo not drawn) | 81%
8 | C/C=C/C(=O)Nc1ccc(Cl)c(Cl)c1 | 70%
9 | COCCCNC(=O)Cn1c(=O)nc(-c2ccccc2)c2ccccc21 | 78%
10 | O=C(C1CCN(S(=O)(=O)c2ccc3c(c2)OCCO3)CC1)N1CCN(c2nc3ccccc3s2)CC1 | 109%
11 | CC(=O)N1CCCc2cc(S(=O)(=O)N(CCN(C)C)Cc3ccccc3)ccc21 | 102%
12 | Cc1nc2ccc(NC(=O)C3CCCCC3)cc2c(=O)n1Cc1ccccc1 | 63%
13 | CC(C)c1ccc(S(=O)(=O)c2nnn3c2nc(NC2CCCC2)c2sccc23)cc1 | 65%
14 | CCOC(=O)c1ccccc1NC(=O)Cn1c(=O)n(-c2cccc(C)c2)c(=O)c2c1c1cc(C)ccc1n2C | 68%
15 | COc1cccc(CNC(=O)CSC2=Nc3ccccc3N=C(c3ccc(F)cc3)C2)c1 | 117%
16 | Cc1cc(C)cc(NC(=O)C(=O)NCCc2sc(-c3cccc(F)c3)nc2C)c1 | 80%
17 | CCOc1ccc(N2CC(c3nc4ccccc4n3CCOc3ccc(OC)cc3)CC2=O)cc1 (stereo not drawn) | 47% (active)
18 | CCOc1ccccc1C(=O)N1CC(=O)Nc2ccc(Cl)cc2C1c1ccccc1 (stereo not drawn) | 73%
19 | Cc1cccc(-c2nc3c4ccccc4n(Cc4cccc(Cl)c4)c(=O)n3n2)c1 | 97%
20 | CCOc1ccc(CCNC(=O)CN2C(=O)COc3ccc(S(=O)(=O)N4CCCC4)cc32)cc1 | 69%
21 | Cc1ccc(-c2cc(C(=O)NCc3ccccc3Cl)c3ccccc3n2)cc1C | 68%
22 | N=c1n(CCN2CCCCC2)c2ccccc2n1CC(O)c1ccc2c(c1)OCO2 (stereo not drawn) | 83%
23 | Cc1nc(N2CCCC2)c2c(C(=O)Nc3cccc(Cl)c3)c(C)oc2n1 | 20% (active)
24 | COC(=O)c1ccc(NC(=O)Cn2cnc3c2c(=O)n(C)c(=O)n3C)cc1 | 80%

Row | SMILES | survival
25 | COc1ccc(NC(=O)CN2C(=O)CCn3nc(-c4cccn4C)cc32)cc1 | 81%
26 | CCOC(=O)C1CCN(C(c2cc3ccc(OC)cc3n3nnnc23)c2nnnn2C2CCCC2)CC1 (stereo not drawn) | 101%
27 | CC(C)CCSc1nc2c(c(=O)n(C)c(=O)n2C)n1Cc1ccccc1Cl | 34% (active)
28 | O=C(CC1C(=O)N(c2ccccc2)C(=O)N1CCC1=CCCCC1)Nc1ccc(F)cc1 (stereo not drawn) | 48%
29 | COc1ccc(CNC(=O)c2cc(-c3ccc(OC)cc3)on2)cc1 | 210%
30 | CC(C)(C)c1ccc(S(=O)(=O)Nc2ccc(O)c(Sc3nc4ccccc4s3)c2)cc1 | -4% (active)
31 | Cc1ccc(NC(=O)Cn2c(=O)n(Cc3ccc4c(c3)OCO4)c(=O)c3ccc(C(=O)NC4CCCCC4)cc32)c(C)c1 | 100%
32 | CCc1nnc2n1N(C(C)=O)C(c1ccc(C(C)(C)C)cc1)=C(C(C)=O)S2 | 96%
33 | O=C(NCCc1ccc(Cl)cc1)c1ccc2c(c1)N(Cc1ccccc1)CCS2 | 102%
34 | Cc1ccc(-n2ncc(C(=O)NCc3ccco3)c2C2CCN(C(=O)OC(C)(C)C)CC2)c(C)c1 | 25% (active)
35 | COc1ccc(CCNC(=O)C2COc3ccccc3C2)cc1OC (stereo not drawn) | 75%
36 | CCCCNC(=O)CCC1N=C2c3ccccc3N=C(SCC(=O)NCCc3ccc(OC)c(OC)c3)N2C1=O (stereo not drawn) | 64%
37 | Cc1cccc(C)c1OCc1nc2c3cnn(-c4ccccc4F)c3ncn2n1 | 109%
38 | CCOc1cc(-c2ccc(OC(=O)c3ccc(C)cc3)c(OC)c2)cc(=O)c2c(C)oc(C)c12 | 99%
39 | COc1ccc(C(=O)COC(=O)c2cc(-c3ccccc3)nc3c(C)cccc23)cc1 | 64%
40 | COC(=O)c1ccccc1NC(=O)c1cc2c(s1)-c1ccccc1OC2 | 39% (active)
41 | O=C(Nc1cccc(O)c1)c1cc2nc(-c3ccc(Br)cc3)cc(C(F)(F)F)n2n1 | 120%
42 | COc1ccc(C(=O)NNc2ncnc3c2cnn3-c2ccccc2)cc1 | 92%
43 | Cc1cc(C)cc(-n2ccn(Cc3ccc(F)cc3)c(=O)c2=O)c1 | 71%
44 | O=C(NCCc1ccc(Cl)cc1)c1ccc(CS(=O)(=O)Cc2ccc(F)cc2)o1 | 92%
45 | Cn1cc(-c2cc3n(n2)CCC(=O)N3CCCC(=O)Nc2ccc(F)cc2F)c2ccccc21 | 128%
46 | FC(F)(F)Oc1ccc2c(c1)NC(c1ccncc1)=NC(c1cccs1)=N2 | 91%
47 | CC(C)c1ccc(NC(=O)C2CCN(S(=O)(=O)c3ccc(Br)s3)CC2)cc1 | 73%
48 | CCOC(=O)c1ccc(N2C(=O)c3n[nH]c(-c4ccco4)c3C2c2ccc(O)c(OC)c2)cc1 (stereo not drawn) | 118%

Row | SMILES | survival
49 | CC(C)c1ccc(NS(=O)(=O)c2ccc3nc(-c4ccccc4)[nH]c3c2)cc1 | 67%
50 | Cc1ccc(S(=O)(=O)c2nc(-c3ccco3)oc2SCc2ccc(F)cc2)cc1 | 66%
51 | COc1ccccc1NC(=O)c1c(NC(=O)c2ccccc2F)sc2c1CCC2 | 136%
52 | Cc1cn2c(=O)cc(COC(=O)c3cccc(NC(=O)C(C)Oc4ccccc4)c3)nc2s1 (stereo not drawn) | 95%
53 | CC(C)(C)C1CCc2nc(NC(=O)c3ccc([N+](=O)[O-])cc3)sc2C1 (stereo not drawn) | 95%
54 | CCCCNc1nc2c(c(=O)n(Cc3ccccc3)c(=O)n2C)n1C | 66%
55 | COc1ccccc1C(=O)N(Cc1nc(-c2cccc(C)c2)no1)C(C)C | 62%
56 | CCc1ccc(NCc2cc3ccc(OC)cc3n(CC(=O)Nc3ccccc3OC)c2=O)cc1 | 79%
57 | N#Cc1c(-n2ncnc2-c2ccccc2C(F)(F)F)sc2c1CCCCC2 | 6% (active)
58 | CCOc1ccc(C2C(=O)N(C3CCCCC3)CC(=O)N2C2CCCC2)cc1OC (stereo not drawn) | 71%
59 | COc1cccc(NC(=O)CC(=O)Nc2ccc3nc4n(c(=O)c3c2)CCCCC4)c1 | 96%
60 | CC(C)(C)c1ccc(C(=O)Nc2onc3c2CCCC3)cc1 | 56%
61 | CCOc1ccc(C(=O)Nc2ccc3oc(-c4ccc5ccccc5c4)nc3c2)cc1 | 74%
62 | CC1CCN(S(=O)(=O)c2csc(C(N)=O)c2)CC1 | 85%
63 | CCc1ccc(S(=O)(=O)N2CCN(c3ccc(Cl)c(Cl)c3)CC2)cc1 | 118%
64 | CCOc1ccccc1NC(=O)CSc1ncc(S(=O)(=O)c2ccc(C)c(C)c2)c(N)n1 | 99%
65 | COc1ccc(C2CC(=O)c3cc(-c4nc(-c5cccc([N+](=O)[O-])c5)cs4)c(=O)n(-c4ccc(C)c(C)c4)c3C2)cc1 (stereo not drawn) | 156%
66 | N#Cc1cc(-c2ccc(Cl)cc2)no1 | 97%
67 | COC(=O)c1ccc(CSc2nc3c([nH]c4ccccc43)c(=O)n2-c2cc(C)cc(C)c2)o1 | 8% (active)
68 | Cc1ccc(C)c(NC(=O)CSc2nnc(C)n3c2cc2occc23)c1 | 66%
69 | CC(=O)N1CCCC1c1nc2ccccc2n1Cc1ccccc1F (stereo not drawn) | 61%
70 | Cc1ccc(-c2nc(N3CCN(c4ccccc4Cl)CC3)c3ccccc3n2)cc1 | 52%
71 | Cc1ccccc1-c1noc(-c2cc3ccccc3oc2=O)n1 | 85%
72 | Cc1ccc(C(=O)Nc2nc3n(n2)C(c2ccc(F)cc2)C=C(c2ccccc2)N3)cc1 (stereo not drawn) | 43% (active)

Row | SMILES | survival
73 | CCOc1cc(C(=O)Nc2ccc(-c3nc4ncccc4o3)cc2C)cc(OCC)c1OCC | 52% (active)
74 | Cc1nc(-c2ccc(C)c(N3CCN(C(=O)Nc4cccc(Cl)c4C)CC3)c2)no1 | 88%
75 | COc1cc(C2CC(=O)c3c([nH]c(C(=O)OCC4CCCCC4)c3C)C2)cc(OC)c1OC (stereo not drawn) | 82%
76 | C/C(=N\N=C1/NC(=O)C(CC(=O)O)S1)c1ccc(C)o1 (stereo not drawn) | 101%
77 | COc1cccc(CN2C(=O)C3(SCC(=O)N3c3ccc(C(C)C)cc3)c3ccccc32)c1 (stereo not drawn) | 55%
78 | Cc1cccc(C(=O)Oc2c(Sc3ccccc3)c(C)nn2C(C)(C)C)c1 | 57%
79 | CC(C)Cn1c(N2CCN(C(=O)Nc3ccc(Cl)cc3)CC2)nc2ccccc21 | 102%
80 | Cc1ccccc1NC(=O)c1c(C)oc2ccc(O)c(CN3CCCCCC3)c12 | 107%
81 | CC1CCCN(S(=O)(=O)c2ccc(N3CCCCS3(=O)=O)cc2)C1 (stereo not drawn) | 74%
82 | CCOC(=O)c1cnc2ccc(OC(F)(F)F)cc2c1Nc1ccccc1C(=O)O | 37% (active)
83 | COc1ccccc1CNC(=O)C(NS(=O)(=O)c1ccc2c(c1)CCN2C(C)=O)C(C)C (stereo not drawn) | 79%
84 | CCOC(=O)c1c(C)n(C(=O)c2ccco2)c(=O)n1C(=O)c1ccco1 | 73%
85 | COc1ccc(CNC(=O)CSc2c3c(nc4ccc(Cl)cc24)CCCC3)cc1 | 77%
86 | COC(=O)c1ccc(Cn2nnc3c(=O)[nH]c(C4CCCN(S(=O)(=O)c5cccc(Cl)c5)C4)nc32)cc1 (stereo not drawn) | 94%
87 | COc1cc2c(cc1NC(=O)C(C)Oc1ccccc1)oc1ccccc12 (stereo not drawn) | -1% (active)
88 | Cc1ccc(CSc2ncc(Cl)c(C(=O)Oc3ccc(F)cc3)n2)cc1 | 77%
89 | CCOc1ccc(CCNC(=O)c2ccc3c(c2)sc2nc(-c4ccc(F)cc4)cn23)cc1OCC | 42% (active)
90 | Cc1ccccc1OCCSc1nc2ccc(NC(=O)c3cccc(F)c3)cc2s1 | 100%
91 | COc1ccc2c(c1)Cc1sc(NC(=O)c3ccccc3Br)nc1-2 | 63%
92 | CCOc1ccc2nc(NCCNC(=O)Nc3cccc(Cl)c3)c(C#N)cc2c1 | 82%
93 | CCC(O)(CCN1CCCCC1)c1ccccc1 (stereo not drawn) | 80%
